High-throughput results (PubChem BioAssay)
A selection: hits, their analogues and other compounds. The true share with any hit is near 6.1%.
D1 ag: activates the human D1 dopamine receptor. 1% of 360,000 active. activation, % at 2 µM. HEK293 T-REx D1 cells, calcium flux, agonist mode. P21728; in the data active = activation above about 30%
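Inducible HEK293 T-REx D1 cells, force-coupled to calcium signalling, were plated at 4000 cells/well with tetracycline and held overnight at 30 C. After no-wash calcium dye loading, compound-evoked calcium rise over 180 s flagged agonists.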
D1 antag: human D1 dopamine receptor antagonism. P21728. HEK293 TREx D1 cells, calcium flux, dopamine EC80; stronger effect = lower value. activity change, negative = inhibition, % at 10 µM. 3.2% of 360,000 active; in the data active = activity change below about -30%
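After overnight tetracycline induction at 30 C, force-coupled D1 HEK293 cells took up a no-wash calcium dye at room temperature. Compounds were added and monitored 180 s, and the response to EC80 dopamine was then recorded.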
ERG-DNA inh: inhibitors of human ERG Ets domain-DNA interaction. P11308. fluorescence polarization, His-ERG Ets domain / labelled DNA. Potency, µM (series often up to 76.9 µM), usual class: inhibitors. 0.028% of 370,000 active; active = well fitted inhibition curve with a large enough effect in the polarisation, with a control signal flat; inconclusive = small, poorly fitted or top-dose-only effect, or effect the other way, or a change in a side signal; inactive = no such curve, though single readings can be large or run the other way; the % refers to the polarisation;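 also: polarization taken with two DNA probes labelled with fluorescein and Texas red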
Target sequence (P11308 whole entry, looked up, the tested form may be a part): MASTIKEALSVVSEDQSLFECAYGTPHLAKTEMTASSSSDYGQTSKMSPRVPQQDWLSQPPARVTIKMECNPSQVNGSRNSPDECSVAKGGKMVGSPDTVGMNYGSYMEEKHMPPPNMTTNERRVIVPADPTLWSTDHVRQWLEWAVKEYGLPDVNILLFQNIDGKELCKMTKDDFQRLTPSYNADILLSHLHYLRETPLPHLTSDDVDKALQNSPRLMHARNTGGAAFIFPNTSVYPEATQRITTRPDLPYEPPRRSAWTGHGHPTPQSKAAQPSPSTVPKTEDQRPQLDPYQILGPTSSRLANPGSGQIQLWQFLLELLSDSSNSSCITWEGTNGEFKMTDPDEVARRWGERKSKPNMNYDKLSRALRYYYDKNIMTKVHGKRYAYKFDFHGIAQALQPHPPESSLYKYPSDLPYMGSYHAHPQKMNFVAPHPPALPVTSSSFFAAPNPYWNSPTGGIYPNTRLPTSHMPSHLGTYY
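His-tagged ERG Ets domain (1 uM in the protein solution; 300mM KCl, 50mM Tris-HCl, 1mM EDTA, 1mM DTT, pH 7.5) received compound, then a probe mix of 5 nM fluorescein-DNA and 100nM Texas-615-DNA. Fluorescence polarization was read for both dyes.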
D1 PAM: enhances dopamine response at the human D1 receptor. HEK293 TREx D1 cells, calcium flux, dopamine EC20 potentiation. AID 504651. potentiation, % at 10 µM. 0.036% of 360,000 active. P21728; in the data active = potentiation above about 30%
D3 ag: D3 dopamine receptor (human) agonism. D3R DiscoveRx beta-arrestin cells, luminescence, 90 min. 0.58% of 410,000 active. max activation, %; in the data active = max activation above about 30%
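Agonist-mode cell screen: cells plated at 1500/well and incubated overnight at 37 °C, then exposed to library compounds for 90 min at 37 °C. Detection reagent was added for 30–60 min at room temperature, and luminescence was read.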
D3 antag: D3 dopamine receptor (human) antagonism; P35462; D3R cells, DiscoveRx beta-arrestin luminescence, antagonist mode; stronger effect = lower value; max response, negative = inhibition, %; 2.5% of 360,000 active; in the data active = max response below about -50%; inconclusive = no clear call, values can overlap the other calls
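Cells plated overnight at 1500 cells/well, then exposed to library compounds with dopamine controls for 90 minutes at 37 degrees C. DiscoveRx reagent added for 30–60 minutes at room temperature; luminescence read, quantitative HTS format.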
A number is an active result; . = inactive; ? = inconclusive; / = not tested or not shown.

SMILES | D1 ag | D1 antag | ERG-DNA inh | D1 PAM | D3 ag | D3 antag
CC1(C)SC(=S)N(/N=C/c2cccnc2)C1N(O)C(=O)NC1CCCCC1 (stereo not drawn) | . | . | . | . | . | .
CCn1c(CSc2nnc3ccccn23)nc2cc(C(=O)O)ccc21 | . | . | ? | . | . | .
COc1ccc2cc(C(=O)C3CCCN(Cc4cnc(C)s4)C3)ccc2c1 (stereo not drawn) | . | . | . | . | . | .
CN(C)c1ccc(C(=S)NCc2ccco2)cc1 | . | . | . | . | . | .
Cn1cc(C(=O)N2CCN(c3ccccn3)CC2)c(=O)c2cc(S(=O)(=O)N3CCOCC3)ccc21 | . | . | . | . | . | .
COc1ccc(CN2CC[C@H]3C=CCc4cccc(c43)C2)cc1 | . | / | . | . | . | -103
CCOc1ccc(NC(=O)CN2CCc3ccccc3C2)cc1 | . | . | . | . | . | .
Cc1ccc(S(=O)(=O)CC(CN2CCCCC2)N2CCCCC2)cc1 (stereo not drawn) | . | . | . | . | . | -68
CCOC(=O)c1cnc2c(C)c(Cl)ccc2c1Nc1ccc(S(=O)(=O)Nc2ncccn2)cc1 | . | -39 | / | . | / | /
O=C(NCc1nnc(SCc2ccc(F)cc2)n1-c1ccccc1)C12CC3CC(CC(C3)C1)C2 | . | . | . | . | . | -51.1
C=C(C)C(=O)Nc1cccc(C2=NOC3(C2)C[C@@H](C(N)=O)N(C(=O)c2cc([N+](=O)[O-])cc([N+](=O)[O-])c2)C3)c1 (stereo partly drawn) | . | . | . | . | . | .
CCCn1nnnc1SCC(=O)N1CCCCC1 | . | . | . | . | . | .
O=C(Cc1ccccc1)NCC(=O)N/N=C/c1cccnc1 | . | . | . | . | . | .
Cc1ccc(N/N=C/c2c(C)c(C#N)c(=O)n(C)c2O)cc1C | . | . | . | . | . | .
CCOc1ccc(-c2nn(-c3ccccc3)cc2C2NC(=O)NC(C)=C2C(=O)OC(C)C)cc1C (stereo not drawn) | . | -36 | . | . | . | /
CCC(C)NC(=O)c1cc(C)no1 (stereo not drawn) | . | . | . | . | . | -64
Nc1nc2ccccc2cc1C(=O)NCc1ccc(-c2ccccc2)cc1 | / | / | / | / | . | .
COc1ccc(C(=O)c2cn(Cc3ccccc3)c3ccccc3c2=O)cc1OC | . | -33 | . | . | . | /
OC(CNCC1CCCO1)COc1ccc(OCC(O)CNCC2CCCO2)cc1 (stereo not drawn) | . | . | . | . | . | .
CC(C)(C)n1nc2c(c1NC(=O)c1ccc(S(=O)(=O)N3CCCCC3)cc1)CS(=O)C2 (stereo not drawn) | . | . | . | . | . | .
CN(C)S(=O)(=O)Oc1cccc(C(=O)Nc2ccc(Cl)c(Cl)c2)c1 | . | . | . | . | . | -52.9
CN(CC(=O)N1CCN(c2ccccc2)CC1)S(=O)(=O)c1cnc[nH]1 | . | . | . | . | . | .
c1ccc(CC2CCN(c3ncnc4sccc34)CC2)cc1 | 38 | . | . | . | . | .
O=C(/C=C/c1cc(Br)ccc1F)OCC(=O)N1CCOCC1 | / | / | . | / | . | .
COC(=O)c1c(SC)nc2ccccc2c1OCc1ccccc1C | . | . | . | . | 32 | /
SMILES | D1 ag | D1 antag | ERG-DNA inh | D1 PAM | D3 ag | D3 antag
CC(C)(C)C(=O)C1=C(O)C(=O)N(Cc2ccccc2)C1c1ccccc1Cl (stereo not drawn) | . | . | . | . | . | .
CCOC(=O)c1cc(-c2ccccc2)n(CCCC(=O)Nc2cccc(Cl)c2C)c1C | . | -68 | . | . | . | /
Cc1cc2[nH]c(=O)c(=O)[nH]c2cc1S(=O)(=O)NCc1ccccc1 | . | . | . | . | . | .
COc1ccc(CC(=O)NCC2CCCN(Cc3ccc(F)c(OC)c3)C2)cc1 (stereo not drawn) | . | . | . | . | . | .
CCCn1c(N)c(N2CCCCC2)c(=O)n(CC(=O)Nc2ccccc2C)c1=O | . | . | . | . | . | .
CC(CCc1ccc(O)cc1)NCc1ccc(Br)cc1 (stereo not drawn) | 31 | . | . | . | 80 | .
Brc1ccccc1OCCCCn1cnc2ccccc21 | . | . | . | . | . | .
C=CCN(CC=C)C(=S)Nc1ccc2nsnc2c1 | . | . | . | . | . | .
O=C(c1cccc(Cl)c1)C1CCCN(Cc2ccc(N3CCNC3=O)cc2)C1 (stereo not drawn) | . | . | . | . | . | ?
Cc1ccc(S(=O)(=O)Nc2ccc(NC(=O)c3cccs3)cc2)cc1 | . | . | . | . | . | .
COCCNC(=O)c1sc2ncccc2c1-n1c(C)ccc1C | . | . | . | . | . | /
CN1CCN(C(=O)C23CCC(C)(c4nc5ccccc5nc42)C3(C)C)CC1 (stereo not drawn) | . | . | . | . | . | -51
Oc1ccc(-c2nc3ccccc3s2)c(O)c1 | . | -36.8 | . | . | . | .
CCN(C(=O)COC(=O)COc1ccc2c(c1)CCC2)c1c(N)n(Cc2ccccc2)c(=O)[nH]c1=O | . | . | . | . | . | .
Cc1nc(N)c(Cc2ccccc2F)c(N)n1 | . | -35 | . | . | . | .
Cc1oc(-c2cccs2)nc1CN1CCC(c2ccccc2)CC1 | . | . | . | . | . | -91
CCCCS(=O)(=O)N1CCC(C(=O)NCC2CCCO2)CC1 (stereo not drawn) | . | . | . | . | . | .
CN(C(=O)COc1ccccc1C(=O)NCCOc1ccccc1)c1ccccc1 | . | . | . | . | 30 | .
O=C(NC1CCCCC1)C(c1cccnc1)N(C(=O)c1csnn1)c1ccccc1F (stereo not drawn) | . | . | . | . | . | .
Cc1cc(NC(=O)C(=O)NCc2cccc(Cl)c2)no1 | . | -33 | . | . | . | .
O=C(CCC(=O)Nc1ccccc1)NNC(=O)C(c1ccccc1)c1ccccc1 | . | . | . | . | . | .
N#Cc1ccccc1S(=O)(=O)N1CCN(C(=O)Cc2coc3cc(O)ccc23)CC1 | . | -42.8 | / | . | . | ?
